This note sets out measurements from PubChem BioAssay (NCATS).

SMILES strings stand for the structures. Results filed as inconclusive are left out. Active and inactive are the calls of the source. The call rests on the fitted dose curve; in most records, active means well fitted inhibition curve with a large enough effect; inconclusive means small, poorly fitted or top-dose-only effect; inactive means flat fitted curve, though single readings scatter.

What all share (assay): qHTS profiling for inhibitors of Plasmodium falciparum proliferation (AID 504749); further: nearly all actives have a fitted effect of over 60% in size
Common to all, as to conditions: P. falciparum in erythrocytes, SYBR Green DNA, 72 h; series mostly up to 28.7 µM

One assay relates to CP260. Put shortly: (§1)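 Quantitative HTS: compounds pinned into medium, infected erythrocytes added (0.3% parasitemia, 2.5% hematocrit), 72 h culture at 37 C under 5% CO2. Saponin/Triton lysis with SYBR Green I, overnight RT, then fluorescence read.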
A further assay concerns CP265. An outline of the steps:
as §1

The next assay has as its system CP269. Put shortly:
as §1

The test system of the next assay is CP250. Put shortly:
as §1

In another assay the test system is CP252. An outline of the steps: as §1
The test system of a further assay is CP256. An outline of the steps: as §1
The subject of a further assay is CP262. Put shortly: as §1
In another assay the test system is CP268. Put shortly: as §1
The next assay relates to CP266. Put shortly:
as §1

The next assay relates to CP247. An outline of the steps:
as §1
Potency means the concentration at half of the fitted maximal effect.

For the compound `O=c1oc2c(O)c(O)cc3c(=O)oc4c(O)c(O)cc1c4c23`, the Potency with CP260 was 1.41 µM (active); in the assay on CP269, 0.757 µM (active). Further, in the assay with CP265, the Potency entry is “inactive”.
Turning to `CNC1CCCN(c2c(F)cc3c(=O)c(C(=O)O)cn(C4CC4)c3c2OC)C1` (centres undefined), the Potency entry with CP250, with CP252, in the assay on CP256, with CP260, with CP262 and in the assay on CP265 was “inactive” in each case. In addition, the Potency result in the assay with CP268 and with CP269 was “inactive” throughout.
Regarding `CC1=CC(=O)c2ccccc2C1=O`, the Potency result in the assay on CP252, in the assay with CP256, in the assay with CP262, with CP265, with CP266 and in the assay with CP268 was “inactive” in each case. Further, in the assay on CP269, the Potency result is “inactive”.
Take `COc1ccc(C(=O)CC(=O)c2ccc(C(C)(C)C)cc2)cc1`: the Potency entry with CP247, with CP250, in the assay on CP252, with CP256, with CP262 and with CP265 was “inactive” each time. Also, the Potency entry in the assay with CP266, with CP268 and in the assay on CP269 was “inactive” each time.
Turning to `CCOC(=O)c1ccc(C#Cc2ccc3c(c2)C(C)(C)CCS3)nc1`, the Potency entry in the assay with CP252, in the assay on CP262, with CP266 and with CP269 was “inactive” in each case.
As to `N[C@@H](Cc1ccc(O)c(O)c1)C(=O)O`, the Potency result in the assay on CP262, in the assay with CP266, in the assay with CP268 and in the assay on CP269 was “inactive” each time.
`NC(=O)N1c2ccccc2CC(=O)c2ccccc21`: the Potency entry in the assay with CP247, with CP250, in the assay on CP252, with CP256, in the assay with CP260 and with CP265 was “inactive” throughout. In addition, the Potency result in the assay on CP266, in the assay with CP268 and in the assay on CP269 was “inactive” throughout.
For `COc1cccc(N(C)C(=S)Oc2ccc3c(c2)CCCC3)n1`, the Potency entry in the assay on CP247, in the assay with CP250, in the assay on CP252, in the assay with CP256, in the assay with CP262 and with CP265 was “inactive” in each case. The Potency result in the assay on CP266 and in the assay with CP269 was “inactive” in each case.
As to `CN(Cc1cc(Br)cc(Br)c1N)C1CCCCC1`, the Potency entry in the assay on CP247, in the assay on CP250, with CP252, in the assay with CP256, in the assay with CP262 and with CP265 was “inactive” in each case. Also, the Potency entry with CP266, in the assay on CP268 and in the assay on CP269 was “inactive” throughout.
With `CCOC(=O)c1ccc(OC(=O)CCCCCN=C(N)N)cc1`, the Potency result with CP247, with CP250, with CP252, in the assay on CP256, with CP262 and in the assay on CP266 was “inactive” in each case. For the same compound, the Potency entry in the assay with CP268 and with CP269 was “inactive” throughout.
`CCn1cc(C(=O)O)c(=O)c2cc(F)c(N3CCNCC3)nc21`: the Potency entry in the assay on CP247, in the assay with CP250, in the assay with CP262, with CP265 and in the assay with CP268 was “inactive” in each case.
`CCCc1nc(C)c2c(=O)[nH]c(-c3cc(S(=O)(=O)N4CCN(CC)CC4)ccc3OCC)nn12`: the Potency result in the assay with CP247, with CP250, with CP252, in the assay on CP256, with CP262 and in the assay on CP265 was “inactive” each time. Also, the Potency result in the assay on CP268 and with CP269 was “inactive” in each case.
Turning to `COc1cc([C@@H]2c3cc4c(cc3[C@H](O)[C@H]3COC(=O)[C@H]23)OCO4)cc(OC)c1OC`, the Potency in the assay with CP247 is 10 µM (active); in the assay on CP250 it was 8.91 µM (active); with CP256, 8.91 µM (active); with CP260, 2.82 µM (active); in the assay with CP265 it was 2.51 µM (active); in the assay with CP268 it was 9.53 µM (active). In addition, in the assay on CP269, the Potency is 4.26 µM (active). For the same compound, the Potency result with CP262 is “inactive”.
Take `CC(N)C12CC3CC(CC(C3)C1)C2` (centres undefined): the Potency entry in the assay on CP250, with CP252, with CP256, in the assay on CP262, with CP266 and in the assay with CP269 was “inactive” in each case.
In the case of `Oc1c(Cl)cc(Cl)c2cccnc12`, the Potency in the assay with CP247 was 8.91 µM (active); with CP250, 12.6 µM (active). Besides, the Potency result with CP266 was “inactive”.
On to `CCn1cc(C(=O)O)c(=O)c2cc(F)c(N3CCNCC3)cc21`, for which the Potency result in the assay with CP247, in the assay on CP250, with CP262 and in the assay with CP265 was “inactive” each time.
As for `CN1CCCC(n2nc(Cc3ccc(Cl)cc3)c3ccccc3c2=O)CC1` (centres undefined), the Potency entry with CP250, in the assay with CP252, in the assay with CP256, in the assay with CP262, in the assay with CP266 and in the assay with CP268 was “inactive” each time. Moreover, the Potency result with CP269 is “inactive”.
Consider `O=S(=O)(O)CCS`, for which the Potency result in the assay on CP247, in the assay with CP250, with CP252, with CP256, with CP262 and with CP265 was “inactive” throughout. In addition, the Potency entry in the assay with CP266, in the assay with CP268 and in the assay with CP269 was “inactive” each time.
For `Cc1oc(=O)oc1CN1CCN(c2cc3c(cc2F)c(=O)c(C(=O)O)c2n3C(C)S2)CC1` (centres undefined), the Potency with CP247 is 8.91 µM (active); in the assay with CP250 it was 8.91 µM (active); with CP252, 7.94 µM (active); in the assay on CP256, 8.91 µM (active); with CP260 it was 6.31 µM (active); in the assay with CP265 it was 11.2 µM (active). For the same compound, the Potency result with CP266 is “inactive”.
As to `CC(C)(Sc1cc(C(C)(C)C)c(O)c(C(C)(C)C)c1)Sc1cc(C(C)(C)C)c(O)c(C(C)(C)C)c1`, the Potency result in the assay with CP247, in the assay on CP250, in the assay on CP252, in the assay with CP256, in the assay with CP265 and in the assay on CP266 was “inactive” in each case. The Potency result in the assay with CP268 and with CP269 was “inactive” in each case. In the assay with CP260, the Potency is 3.55 µM (active).
As to `CC(C)(C)C(=O)OCOP(=O)(COCCn1cnc2c(N)ncnc21)OCOC(=O)C(C)(C)C`, the Potency entry with CP247, in the assay with CP262, in the assay with CP266 and in the assay on CP268 was “inactive” throughout.
In the case of `COc1cc2c(Nc3ccc(Br)cc3F)ncnc2cc1OCC1CCN(C)CC1`, the Potency in the assay with CP247 was 1 µM (active); with CP250, 1.41 µM (active); in the assay with CP252 it was 1.12 µM (active); in the assay on CP256, 3.16 µM (active); with CP260 it was 3.55 µM (active); in the assay on CP265, 3.98 µM (active). In addition, the Potency was 2.13 µM (active) in the assay with CP268 and 5.36 µM (active) in the assay with CP269. Moreover, the Potency result in the assay with CP266 was “inactive”.
Turning to `CC(C)Cn1cnc2c(N)nc3ccccc3c21`, the Potency result in the assay on CP247, in the assay with CP250, in the assay with CP252, in the assay on CP256, with CP262 and with CP265 was “inactive” each time. Also, the Potency result with CP266, in the assay on CP268 and with CP269 was “inactive” throughout.
As for `C[C@@H](NCCCc1cccc(C(F)(F)F)c1)c1cccc2ccccc12`, the Potency in the assay with CP247 is 10 µM (active); in the assay on CP252, 8.91 µM (active); in the assay with CP260, 4.47 µM (active); with CP265, 11.2 µM (active); with CP269, 10.7 µM (active). The Potency result with CP262 is “inactive”.
For the compound `CNCC[C@H](Oc1cccc2ccccc12)c1cccs1`, the Potency with CP260 is 8.91 µM (active). In addition, the Potency result in the assay on CP266 is “inactive”.
As to `CN1CCN(c2c(F)cc3c(=O)c(C(=O)O)cn4c3c2OCN4C)CC1`, the Potency result in the assay on CP247, in the assay with CP250, with CP252, with CP256, in the assay with CP260 and in the assay with CP265 was “inactive” each time. The Potency entry in the assay with CP266, in the assay on CP268 and in the assay on CP269 was “inactive” throughout.
